# High-throughput results (PubChem BioAssay)
# FUS suppressor = rescues growth of FUS-expressing yeast; 390,000 tested, 0.24% active; S. cerevisiae FUS-expressing, growth rescue, OD600, 24 h; Potency, µM (series often up to 76.6 µM), hits mostly activators; further: nearly all actives have a fitted effect of over 55% in size
#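 Steps: raffinose overnight preculture; dilution to OD 0.005 in 2% galactose minimal medium; compound addition (concentration series); 24hr at 30C, 99% humidity; absorbance read at 600 nm.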
# TRPV1 PAM = potentiators of human vanilloid receptor 1 (TRPV1); Q8NER1; TRPV1-expressing cells, Fluo-8 calcium influx, capsaicin EC20 potentiation; potentiation, % at 8.33 µM; 320,000 tested, 0.02% active; in the data active means potentiation above about 80%; inconclusive means between about 30% and that limit
# Target sequence (Q8NER1 whole entry, looked up): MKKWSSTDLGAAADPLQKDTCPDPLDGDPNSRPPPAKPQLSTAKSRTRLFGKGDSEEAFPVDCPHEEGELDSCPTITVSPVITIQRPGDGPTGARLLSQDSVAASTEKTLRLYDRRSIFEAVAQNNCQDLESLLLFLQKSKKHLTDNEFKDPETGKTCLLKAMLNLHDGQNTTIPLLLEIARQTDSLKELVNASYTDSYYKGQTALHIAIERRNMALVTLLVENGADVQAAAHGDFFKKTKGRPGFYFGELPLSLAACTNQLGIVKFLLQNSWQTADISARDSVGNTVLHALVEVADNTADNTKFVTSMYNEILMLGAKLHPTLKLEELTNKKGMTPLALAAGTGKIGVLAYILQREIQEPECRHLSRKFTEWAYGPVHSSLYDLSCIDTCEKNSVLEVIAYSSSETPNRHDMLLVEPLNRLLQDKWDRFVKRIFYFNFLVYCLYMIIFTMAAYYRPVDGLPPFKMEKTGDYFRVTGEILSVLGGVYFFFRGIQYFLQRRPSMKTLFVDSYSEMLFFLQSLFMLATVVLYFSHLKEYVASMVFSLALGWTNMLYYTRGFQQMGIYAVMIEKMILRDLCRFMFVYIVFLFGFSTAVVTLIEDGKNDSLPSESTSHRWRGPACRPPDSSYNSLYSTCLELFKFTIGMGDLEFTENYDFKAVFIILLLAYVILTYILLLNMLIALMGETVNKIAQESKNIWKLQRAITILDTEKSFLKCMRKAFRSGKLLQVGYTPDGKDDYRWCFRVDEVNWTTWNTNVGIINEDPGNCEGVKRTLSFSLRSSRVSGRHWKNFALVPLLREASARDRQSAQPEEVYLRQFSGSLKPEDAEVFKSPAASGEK
#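 Fluo-8 calcium influx in TRPV1-expressing cells, kinetic read (ex 480/em 520 nm). Compound added and read 3 min for agonist activity, followed by capsaicin at EC20 final and 2 min further read for enhancement.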
# Giardia kill = kills Giardia lamblia | Giardia lamblia trophozoite viability | activity change, % at 7.66 µM, hits read low | 340,000 tested, 0.15% active | AID 540267; in the data active means activity change below about -80%; inconclusive means between about -30% and that limit;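 further: parasites exposed to compound for two days anaerobically before the ATP read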
#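 Viability, read as ATP luminescence: trophozoites at 100 cells/well, compound added, 48 hrs anaerobic at 37 deg C, then 15-30 min room-temperature development before reading.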
# ELG1 repair inh = blocks ELG1-dependent DNA repair in HEK293T cells. HEK293T ELG1-luciferase reporter, luminescence, 16 h; DNA damage induced by 5-fluorouridine. 330,000 tested, 2.3% active. Potency, µM (highest dose often 46.1 µM), hits mostly inhibitors; further: nearly all actives have a fitted effect of over 55% in size
#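 5-Fluorouridine DNA damage + compound/DMSO, 2,000 cells/well, 16 h, 37 °C/5% CO2. ONE-Glo, 30 min RT, luminescence. Readout = decrease in reporter signal.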
# TRPV1 ag = agonists of human vanilloid receptor 1 (TRPV1) | TRPV1-expressing cells, Fluo-8 calcium influx, agonist mode | activation, % at 8.33 µM | 320,000 tested, 0.19% active | AID 540275; in the data active means activation above about 80%; inconclusive means between about 30% and that limit
#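 Cells expressing TRPV1 were dye-loaded with Fluo-8 and read kinetically: 10 s baseline, 3 min after compound (agonist portion), then 2 min after EC20 capsaicin (allosteric enhancer portion). Calcium-bound dye fluorescence at 480/520 nm.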
# Hits are given with their value; 0 = inactive; ? = inconclusive; - = not tested or not shown. Most compounds without a hit are left out; they make up all but 2.3% or so of the library. Unless noted, the call rests on the fitted dose curve; in most records, active means well fitted curve in the direction sought with a large enough effect; inconclusive means small, poorly fitted or top-dose-only effect, or another doubt; inactive means no such curve, though single readings can be large; an effect the other way counts as inactive or inconclusive.
SMILES,FUS suppressor,TRPV1 PAM,Giardia kill,ELG1 repair inh,TRPV1 ag
Cc1ccc(Cl)cc1NC(=O)C(C)n1nc(-c2ccccc2)ccc1=O (configuration not stated),0,-,-,-,-
Cc1nc(-c2ccc(NC(=O)c3ccco3)cc2)cs1,0,0,-98,?,0
Cc1csc(NC(=O)c2ccco2)n1,-,0,0,0,0
COc1ccc(-c2nc(-c3ccncc3)no2)cc1,0,0,0,?,0
Cn1cc([N+](=O)[O-])c(C(=O)Nc2nc(-c3ccc(Cl)cc3)cs2)n1,0,0,0,2.1µM,0
Cc1ccc(C(=O)CC(=O)c2ccccc2)cc1,0,0,0,?,81
O=C(Nc1nc2ccccc2n1CCN1CCOCC1)c1cn(-c2ccccc2)nc1-c1ccccc1,0,0,0,18µM,0
Cc1ncc(CO)c(/C=N/NC(=O)c2ccoc2C)c1O,0,0,0,?,0
COC(=O)CN1C(=O)CSc2ccc(S(=O)(=O)Nc3cccc(Cl)c3C)cc21,0,-,-,-,-
COc1cccc(N2CC(NC(=O)COc3ccc4ccccc4c3)CC2=O)c1 (configuration not stated),0,-,-,-,-
Cc1ccc(NS(=O)(=O)c2ccc(C(=O)N3CCN(c4ccccn4)CC3)cc2)cc1,0,0,0,15µM,0
COc1cccc2c1Oc1ncccc1N(C(=O)CCC(=O)NCCC(C)C)C2,0,-,-,-,-
C/C(=N/Nc1nc(-c2ccccc2)cc(-c2ccccc2)n1)c1ccc(N)cc1,-,0,-,8.2µM,0
CCOc1ccccc1NC(=O)c1cnn2c(C(F)F)cc(-c3ccccc3)nc12,0,-,-,-,-
COc1ccc(S(=O)(=O)Nc2cccc3c2O[C@H](CN(C)S(=O)(=O)c2ccccc2)[C@@H](C)CN([C@H](C)CO)C3=O)cc1,16µM,-,0,0,-
COc1ccc(-c2nc(S(=O)(=O)c3ccc(Cl)cc3)c(NCc3ccccc3)o2)cc1,0,-,-,-,-
O=C(Nc1ccc(CN2CCOCC2)cc1)c1ccc(-c2cccc([N+](=O)[O-])c2)o1,0,0,0,13µM,0
COc1ccccc1NC(=O)C(=O)N/N=C/c1ccc([N+](=O)[O-])s1,0,0,-89.5,0,0
O=C(C[n+]1cc(-c2ccccc2)n2c1CCCCC2)c1ccc(Br)cc1,0,0,0,?,0
O=C(COc1ccc(-c2nnc(N3CCCCC3)c3ccccc23)cc1)N1CCCCC1,0,0,0,15µM,0
O=C(NCc1ccccc1F)c1sc2ncccc2c1-n1cccc1,0,-,-,-,-
Cn1c(SC(C(=O)Nc2ccc(F)cc2)c2ccccc2)nc2ccccc21 (configuration not stated),0,0,0,?,85
O=C(NCCO)C(=O)NCC(c1ccc2c(c1)OCO2)N1CCOCC1 (configuration not stated),0,-,-,-,-
CCC(=O)Nc1ccc(N2CCOCC2)c(S(=O)(=O)Nc2ccc(OC)cc2)c1,0,0,0,0,0
COc1cc(NC(=O)CN2CCN(c3ccccc3O)CC2)c(C)cc1[N+](=O)[O-],-,0,0,21µM,0
SMILES,FUS suppressor,TRPV1 PAM,Giardia kill,ELG1 repair inh,TRPV1 ag
Cc1nc2ccn(Cc3ccccc3)c(=O)c2cc1C(=O)N1CCN(c2ccc(F)cc2)CC1,?,0,0,6.5µM,0
Cc1nc2c(S(=O)(=O)c3ccccc3)cnn2c(C)c1C,0,82.2,0,0,0
Cc1cc(C)c(S(=O)(=O)/N=C2/C=C(Sc3ncn[nH]3)C(=O)c3ccccc32)cc1C,?,0,0,20.6µM,0
N#Cc1cc(C(=O)c2ccccc2OCC(=O)Nc2ccccc2Cl)cn(C2CCCCC2)c1=O,0,0,0,?,0
COc1ccc(C2CC(=O)C3=C(C2)NC(C)=C(C(=O)Nc2ccccc2C)C3c2coc3ccc(C)cc3c2=O)cc1OC (configuration not stated),?,0,0,5.8µM,0
CCN(CC)c1ccc(C2C(C(N)=O)=C(C)Nc3ncnn32)cc1 (configuration not stated),0,-,-,-,-
COc1cccc(NS(=O)(=O)c2ccc3[nH]cc(C(=O)N(C)C4CCCCC4)c(=O)c3c2)c1,0,-,-,-,-
Cc1ccc(S(=O)(=O)N2CCOCC2)cc1C(=O)O,0,0,0,0,0
Cc1cc(C)c2sc(N(CCCN(C)C)C(=O)c3ccc(S(=O)(=O)N4CCc5ccccc5C4)cc3)nc2c1,-,0,-,13µM,0
Cc1c(C(=O)N2CCN(Cc3ccc4c(c3)OCO4)CC2)sc2ncnc(N3CCN(c4ccccc4)CC3)c12,0,0,0,4.61µM,0
Cc1ccc(NC(=O)c2cc(NC(=O)c3ccco3)ccc2N2CCOCC2)cc1Cl,0,0,0,16µM,0
Cc1ccc(N=Cc2ccc[nH]2)c(O)c1,35µM,0,0,?,0
Cc1ccc(S(=O)(=O)/N=C(\CN2CCOCC2)N2CCCC2)cc1,0,0,0,0,0
Cc1ccc(S(=O)(=O)N2CCOCC2)cc1C(=O)OCC(=O)Nc1ccc2c(c1)OCO2,?,0,0,-,0
CC(C)c1ccccc1-n1c(SCc2cc(=O)oc3ccc4ccccc4c23)nnc1-c1cccnc1,-,0,0,23.1µM,0
O=C(c1ccc(Cl)c(S(=O)(=O)N2CCCCC2)c1)N1CCCCC1,0,0,0,0,0
Cc1nc(NCCc2ccc(S(N)(=O)=O)cc2)c2c(C)c(C)sc2n1,0,0,0,13µM,0
CN(Cc1ccc2c(c1)OCO2)C(=O)c1cc(-c2ccccc2)c(N2CCOCC2)s1,?,0,0,?,0
O=C(Nc1cc(Cl)ccc1N1CCOCC1)c1ccco1,0,0,0,0,0
Cc1ccc(CNC(=O)Cc2c(C)c3c(cc(C)c4c(C)coc43)oc2=O)cc1,0,-,-,-,-
COC(=O)C1=C(C)N(Cc2ccc(OC)cc2)C(=O)/C1=C\c1ccco1,0,-,0,18µM,-
COc1ccc(OC)c2[nH]c(=O)c(CCNC(=O)c3cc4ccccc4o3)cc12,?,0,0,18µM,0
COc1ccccc1NC(=O)c1ccc(NC(=O)c2ccco2)cc1,0,0,0,?,0
Cc1ccc(C(=O)Nc2ncc([N+](=O)[O-])s2)cc1,0,0,-86,?,0
NCc1cn(Cc2ccccc2)nc1-c1ccccc1,-,-,0,-,-
CCn1c(SCC(=O)Nc2cccc(NC(=O)c3cccs3)c2)nnc1-c1ccncc1,0,0,0,18µM,0
